Assay outcomes: PubChem, National Center for Advancing Translational Sciences (NCATS)
Luciferase inh: qHTS Assay for Inhibitors of Firefly Luciferase; Potency, µM (series often up to 57.1 µM), without a hit: at the highest dose activity change, negative = inhibition, most hits filed as inhibitors; purified firefly luciferase, luminescence, 8 min; 2.2% of 72,000 active; AID 411, 2009; Luciferin 4-monooxygenase (Photinus pyralis), P08659; further: potency means the concentration at half of the fitted maximal effect; on the % scale 0 is the no-effect control and ±100 the full control effect; nearly all actives have a fitted effect of over 40% in size
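Luminescence read-out after 8 min at room temperature; enzyme reaction used luciferin plus 10 uM ATP (linear range) in imidazole buffer pH 7.2 with KCl, MgCl2, Tween 20 and BSA. Each sample was run as a titration.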
Bst PK mod: Pyruvate Kinase. purified pyruvate kinase, luminescence ATP production; ribose 5-phosphate activator present at AC10. 1.2% of 51,000 active. Potency, µM; in the data active means potency below about 11 µM; inconclusive means mostly about 12 µM to 25 µM;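 the screen sought inhibitors and activators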;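 further: potency means the concentration at half of the fitted maximal effect; scaled between full activation by ribose 5 phosphate and full inhibition by luteolin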
Hsp90 Hop PPI: qHTS Assay for Disrupters of an Hsp90 Co-Chaperone Interaction. AlphaScreen TPR2A-His6 binding biotin-Hsp90 C-terminal peptide. AID 595, 2007. 0.44% of 71,000 active. Hsp90 C-terminal peptide / TPR2A (Hop) interaction, human. Potency, µM (highest dose often 57 µM), without a hit: top-dose activity change, negative = inhibition; active means well fitted curve in either direction with a large enough effect; inconclusive means small, poorly fitted or top-dose-only effect, or another doubt; further: potency means the concentration at half of the fitted maximal effect; on the % scale 0 is the no-effect control and ±100 the full control effect
ERK AVP inh: qHTS Assay for Inhibitors of the ERK Signaling Pathway using a Homogeneous Screening Assay; HEK293-V1b, vasopressin-stimulated pERK AlphaScreen; AID 995, 2007; 0.99% of 72,000 active; Potency, µM (series often up to 57.5 µM), for inactives: top-dose activity, negative = inhibition, hits mostly inhibitors; further: potency means the concentration at half of the fitted maximal effect; on the % scale 0 is the no-effect control and ±100 the full control effect; nearly all actives have a fitted effect of over 55% in size
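V1b-HEK293 cells; cpd 30 min 37C; 25 nM vasopressin 5 min; lyse 10 min; AlphaScreen beads 5 hr RT. Normalized to DMSO basal and 25 nM vasopressin; AC50 by Hill fit.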
Tau filament bind: qHTS Assay for Tau Filament Binding; Microtubule-associated protein tau (Homo sapiens), P10636; recombinant tau filaments, thioflavin S fluorescence, 15 h; filaments grown with octadecylsulfate alongside compound; Potency, µM (highest dose often 57.1 µM), for the others: at the top dose activity change, negative = inhibition; 2% of 71,000 active; AID 596, 2007;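 further: potency means the concentration at half of the fitted maximal effect; on the % scale 0 is the no-effect control and ±100 the full control effect; actives lower thioflavin S fluorescence by blocking filaments or displacing dye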
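His-tagged recombinant human tau (exons 2, 3 and 10 included), 1 uM, was induced to fibrillize by 30 uM sodium octadecylsulfate with compound present. After 15 h at 37 C, thioflavine S fluorescence (ex 450, em 510 nm) was read.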
ALOX15 inhib: qHTS Assay for Inhibitors of 15-hLO (15-human lipoxygenase). Polyunsaturated fatty acid lipoxygenase ALOX15 (Homo sapiens), P16050. purified 15hLO-1, xylenol orange hydroperoxide absorbance. Potency, µM (highest dose often 57.1 µM), without a hit: top-dose activity change, negative = inhibition, most hits filed as inhibitors. 1.4% of 74,000 active. AID 887, 2007; further: potency means the concentration at half of the fitted maximal effect; on the % scale 0 is the no-effect control and ±100 the full control effect; nearly all actives have a fitted effect of over 55% in size
Target sequence (P16050 whole entry, looked up): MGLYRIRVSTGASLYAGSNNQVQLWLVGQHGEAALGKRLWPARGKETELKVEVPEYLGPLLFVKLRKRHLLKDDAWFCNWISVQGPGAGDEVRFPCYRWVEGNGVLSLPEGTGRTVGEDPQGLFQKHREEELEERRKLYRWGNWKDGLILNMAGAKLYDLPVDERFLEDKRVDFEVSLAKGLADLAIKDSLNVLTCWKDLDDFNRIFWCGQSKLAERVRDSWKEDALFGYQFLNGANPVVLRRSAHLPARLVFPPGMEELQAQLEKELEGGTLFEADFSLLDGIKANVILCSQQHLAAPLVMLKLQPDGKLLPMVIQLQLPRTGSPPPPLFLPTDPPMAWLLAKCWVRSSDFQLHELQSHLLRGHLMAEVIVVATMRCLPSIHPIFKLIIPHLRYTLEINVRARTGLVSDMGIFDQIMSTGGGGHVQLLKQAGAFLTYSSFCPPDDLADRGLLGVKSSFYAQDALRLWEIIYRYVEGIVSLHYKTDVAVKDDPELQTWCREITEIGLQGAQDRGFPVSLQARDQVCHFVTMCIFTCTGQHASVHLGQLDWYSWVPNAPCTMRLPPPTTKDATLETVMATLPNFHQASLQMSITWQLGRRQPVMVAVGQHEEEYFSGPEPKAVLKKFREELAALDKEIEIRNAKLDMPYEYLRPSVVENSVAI
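Hydroperoxide formed from arachidonic acid (50 uM) by purified human 15hLO-1 (40 nM) oxidizes ferrous iron, and the ferric-xylenol orange complex is read at 573 versus 405 nm. Compounds were preincubated 15 min; reaction ran 6 min at room temperature.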
Hsp90 TPR2A CRC: Confirmation Concentration-Response Assay and Counterscreen for Disrupters of an Hsp90 Co-Chaperone Interaction; shares compounds with Hsp90 Hop PPI; AlphaScreen TPR2A-His6 / biotin-Hsp90 peptide binding; activity, negative = inhibition, % at 40 µM or 46 µM, hits read low; 100% of 45 active;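 active means compound lowering the Hsp90 and TPR2A binding signal, whether or not the linker counterscreen also flagged it as an artifact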
* = called active by the depositor; ? = inconclusive; . = no result shown; + = active, no number; ! = repeats disagree; [ ] = dose if it differs, or a comment. In the library only some 6.1% were active in any assay of this set; here they are far more common. Unless noted, the call rests on the fitted dose curve; in most records, active means well fitted curve in the direction sought with a large enough effect; inconclusive means small, poorly fitted or top-dose-only effect, or another doubt; inactive means no such curve, though single readings can be large; an effect the other way counts as inactive or inconclusive.

SMILES | Luciferase inh | Bst PK mod | Hsp90 Hop PPI | ERK AVP inh | Tau filament bind | ALOX15 inhib | others
CN1CCN(C(=O)COc2ccc(-c3nc4ccccc4s3)cc2)CC1 | 0.794µM* | 1.03* | -6.4% | ? | 39.3% | -3.6%
C[C@H]1C(=O)O[C@H]2CCN3CC=C(COC(=O)[C@](C)(O)[C@@]1(C)O)[C@H]23 | -3.2%[11.4 µM] | . | -1.1% | . | 0.1% | .
CCN=C=NCCCN(C)C | 0.7%[11.4 µM] | . | -0.1%[11 µM] | 9.2%[11.5 µM] | 13.3%[11.4 µM] | 2.7%[11.4 µM]
CN(C)c1ccc(N=Nc2ccccc2)cc1 | . | . | 12.6µM* | ? | 15.8µM* | -2.2%
O=[N+]([O-])c1ccc(O[C@H]2O[C@@H](CO)[C@@H](O)[C@@H](O)[C@@H]2F)c([N+](=O)[O-])c1 | -0.9% | . | -6.5% | -25.0% | -4.1% | -0.8%
C[C@@H]1Cc2cc3c(cc2C(c2ccc(N)cc2)=NN1)OCO3 | -4.4% | . | -13.1% | ? | 39.8µM* | ?
C[N+]1(C)[C@@H]2CC[C@H]1CC(OC(=O)C(CO)c1ccccc1)C2 (stereo partly specified) | 2.4%[25.5 µM] | >25.6 | . | . | . | .
Cn1ncnc2c(=O)n(C)c(=O)nc1-2 | -0.3% | >57 | 0.794µM* | 19.0% | 12.4% | -12.2% | Hsp90 TPR2A CRC=+
O=c1ccc2cc(O[C@@H]3O[C@@H](CO)[C@@H](O)[C@@H](O)[C@H]3O)c(O)cc2o1 | 0.1%[11.4 µM] | . | -4.0% | . | ? | .
O=C1C=CC(=O)c2c1ccc1c2ccc2ccccc21 | 4.2%[25.5 µM] | . | -26.6%[26 µM] | 12.6µM* | 3.98µM* | -6.3%[25.6 µM]
